# Measured values: PMC7862700, “An all-to-all approach to the identification of sequence-specific readers for epigenetic DNA modifications on cytosine”
# What was measured:
# Assay in all cases: DAPPL (digital affinity profiling via proximity ligation, sequencing); 10 mM Tris-HCl pH 7.5, 50 mM NaCl, 1 mM DTT, 4% glycerol, room temperature, 30 min; GST-TFs on glutathione beads, 16-mer random dsDNA library, 0.1% formaldehyde crosslink after washing; high values mean tight binding
# Conditions in all cases: protein: recombinant; tags: N-terminal GST; dsDNA, one strand shown
# [1] = biological target: T1, FLI1 (Homo sapiens, UniProt Q01543 1-452)
# T1 sequence: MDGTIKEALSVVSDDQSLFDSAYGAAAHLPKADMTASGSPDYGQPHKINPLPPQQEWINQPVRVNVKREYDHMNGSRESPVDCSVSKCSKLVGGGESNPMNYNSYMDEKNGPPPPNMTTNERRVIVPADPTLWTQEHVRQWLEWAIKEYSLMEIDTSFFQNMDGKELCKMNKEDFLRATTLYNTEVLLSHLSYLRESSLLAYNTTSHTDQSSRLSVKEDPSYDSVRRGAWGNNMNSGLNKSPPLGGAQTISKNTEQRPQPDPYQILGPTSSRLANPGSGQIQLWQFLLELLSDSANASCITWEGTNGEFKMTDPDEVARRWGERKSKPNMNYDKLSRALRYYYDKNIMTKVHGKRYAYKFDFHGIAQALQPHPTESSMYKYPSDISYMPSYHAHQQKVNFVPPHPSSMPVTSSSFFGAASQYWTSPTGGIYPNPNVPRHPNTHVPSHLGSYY
# Summary of the method: (§1)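 Binding signal is defined as a hexamer's read frequency for one factor over its frequency for the tag-only sample. To obtain reads, GST-fused human transcription factors were expressed in yeast, captured on glutathione beads, barcoded with DNA and pooled with that sample. Pools met 200 nmole of a 16-mer random double-stranded DNA library in Tris/NaCl/DTT/glycerol buffer for 30 min at room temperature before washing, 0.1% formaldehyde crosslinking, proximity ligation (BsaI/T4 ligase, 1 h, 37 °C), PCR and Illumina NextSeq500 sequencing.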
# [2] = biological target: T2, ELK1 (Homo sapiens, UniProt P19419 1-428)
# T2 sequence: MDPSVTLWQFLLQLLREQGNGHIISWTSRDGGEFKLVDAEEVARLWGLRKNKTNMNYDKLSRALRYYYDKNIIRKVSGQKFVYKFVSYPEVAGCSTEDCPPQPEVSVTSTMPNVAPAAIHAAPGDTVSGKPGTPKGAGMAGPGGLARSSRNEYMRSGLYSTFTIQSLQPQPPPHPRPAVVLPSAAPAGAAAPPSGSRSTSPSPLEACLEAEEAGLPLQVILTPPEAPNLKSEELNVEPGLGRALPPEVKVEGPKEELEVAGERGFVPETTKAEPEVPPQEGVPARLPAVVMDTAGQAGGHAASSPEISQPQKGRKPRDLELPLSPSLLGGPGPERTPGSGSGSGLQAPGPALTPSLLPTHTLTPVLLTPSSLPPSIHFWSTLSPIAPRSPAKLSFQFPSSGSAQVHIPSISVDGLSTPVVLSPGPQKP
# Summary of the method: as §1
# [3] = biological target: T3, GABPA (Homo sapiens, UniProt Q06546 1-454)
# T3 sequence: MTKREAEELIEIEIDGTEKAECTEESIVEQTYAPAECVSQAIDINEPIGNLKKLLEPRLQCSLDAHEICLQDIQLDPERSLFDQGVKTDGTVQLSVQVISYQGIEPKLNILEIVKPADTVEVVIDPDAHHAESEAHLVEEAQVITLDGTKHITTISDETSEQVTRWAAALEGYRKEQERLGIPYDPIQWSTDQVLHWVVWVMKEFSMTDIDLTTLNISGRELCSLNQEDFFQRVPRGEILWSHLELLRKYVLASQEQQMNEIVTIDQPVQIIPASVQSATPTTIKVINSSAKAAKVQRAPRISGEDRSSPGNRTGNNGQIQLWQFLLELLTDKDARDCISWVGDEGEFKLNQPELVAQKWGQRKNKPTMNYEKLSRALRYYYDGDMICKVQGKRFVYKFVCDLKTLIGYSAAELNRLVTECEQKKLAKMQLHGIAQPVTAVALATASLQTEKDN
# Summary of the method: as §1
# [4] = biological target: T4, ERG (Homo sapiens, UniProt P11308 1-479)
# T4 sequence: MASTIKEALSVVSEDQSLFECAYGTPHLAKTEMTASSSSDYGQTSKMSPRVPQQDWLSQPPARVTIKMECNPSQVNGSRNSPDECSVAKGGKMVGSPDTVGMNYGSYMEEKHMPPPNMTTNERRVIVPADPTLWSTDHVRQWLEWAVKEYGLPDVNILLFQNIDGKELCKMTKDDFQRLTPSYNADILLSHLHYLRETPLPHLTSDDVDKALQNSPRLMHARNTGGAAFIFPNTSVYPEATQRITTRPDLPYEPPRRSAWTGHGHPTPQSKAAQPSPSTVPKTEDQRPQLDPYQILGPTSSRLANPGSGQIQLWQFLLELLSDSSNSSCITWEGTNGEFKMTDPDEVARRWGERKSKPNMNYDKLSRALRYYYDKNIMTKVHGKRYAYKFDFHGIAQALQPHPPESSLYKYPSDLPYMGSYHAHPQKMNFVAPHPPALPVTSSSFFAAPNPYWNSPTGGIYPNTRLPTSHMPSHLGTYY
# Summary of the method: as §1
# [5] = biological target: ELF1 (Homo sapiens, UniProt P32519 1-619)
# Sequence of ELF1 (P32519 whole entry): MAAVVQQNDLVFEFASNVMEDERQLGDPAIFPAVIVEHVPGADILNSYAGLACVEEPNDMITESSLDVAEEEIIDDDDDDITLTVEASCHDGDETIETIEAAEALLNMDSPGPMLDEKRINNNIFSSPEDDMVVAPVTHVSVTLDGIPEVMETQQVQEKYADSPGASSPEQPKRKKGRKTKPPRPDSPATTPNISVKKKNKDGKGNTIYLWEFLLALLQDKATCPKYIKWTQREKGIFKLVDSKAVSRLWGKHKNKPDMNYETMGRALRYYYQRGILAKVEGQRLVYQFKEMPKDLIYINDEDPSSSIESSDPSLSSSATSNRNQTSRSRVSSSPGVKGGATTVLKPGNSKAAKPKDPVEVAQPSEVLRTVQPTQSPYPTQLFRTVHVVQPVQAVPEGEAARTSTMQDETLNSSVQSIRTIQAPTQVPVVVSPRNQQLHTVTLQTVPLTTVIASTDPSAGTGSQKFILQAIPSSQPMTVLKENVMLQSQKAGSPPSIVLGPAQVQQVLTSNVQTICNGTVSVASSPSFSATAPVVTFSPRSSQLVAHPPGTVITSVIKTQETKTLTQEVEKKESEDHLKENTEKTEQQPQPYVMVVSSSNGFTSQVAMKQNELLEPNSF
# Summary of the method: as §1
# [6] = biological target: SPI1 (Homo sapiens, UniProt P17947 1-270)
# Summary of the method: as §1
# [7] = biological target: T5, ELK3 (Homo sapiens, UniProt P41970 1-407)
# T5 sequence: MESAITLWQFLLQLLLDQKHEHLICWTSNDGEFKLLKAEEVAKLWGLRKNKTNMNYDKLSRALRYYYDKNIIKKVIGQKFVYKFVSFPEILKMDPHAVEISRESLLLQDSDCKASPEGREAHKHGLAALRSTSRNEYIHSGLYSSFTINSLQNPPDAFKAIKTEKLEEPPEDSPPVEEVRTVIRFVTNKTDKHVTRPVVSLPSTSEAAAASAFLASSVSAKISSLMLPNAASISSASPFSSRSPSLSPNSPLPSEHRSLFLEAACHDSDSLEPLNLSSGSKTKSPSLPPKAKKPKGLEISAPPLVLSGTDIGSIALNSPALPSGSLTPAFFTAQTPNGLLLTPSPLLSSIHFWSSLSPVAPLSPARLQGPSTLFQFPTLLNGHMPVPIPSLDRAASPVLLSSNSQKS
# Summary of the method: as §1
# [8] = biological target: SPIB (Homo sapiens, UniProt Q01892 1-262)
# Sequence of SPIB (Q01892 whole entry): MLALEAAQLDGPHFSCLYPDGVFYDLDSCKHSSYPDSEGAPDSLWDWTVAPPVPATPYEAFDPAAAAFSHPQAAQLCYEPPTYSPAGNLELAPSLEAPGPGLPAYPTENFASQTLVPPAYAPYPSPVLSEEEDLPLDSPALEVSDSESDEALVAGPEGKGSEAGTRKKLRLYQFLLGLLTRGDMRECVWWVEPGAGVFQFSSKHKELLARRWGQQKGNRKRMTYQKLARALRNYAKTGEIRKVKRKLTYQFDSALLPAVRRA
# Summary of the method: as §1
# [9] = biological target: T6, EHF (Homo sapiens, UniProt Q9NZC4 1-300)
# T6 sequence: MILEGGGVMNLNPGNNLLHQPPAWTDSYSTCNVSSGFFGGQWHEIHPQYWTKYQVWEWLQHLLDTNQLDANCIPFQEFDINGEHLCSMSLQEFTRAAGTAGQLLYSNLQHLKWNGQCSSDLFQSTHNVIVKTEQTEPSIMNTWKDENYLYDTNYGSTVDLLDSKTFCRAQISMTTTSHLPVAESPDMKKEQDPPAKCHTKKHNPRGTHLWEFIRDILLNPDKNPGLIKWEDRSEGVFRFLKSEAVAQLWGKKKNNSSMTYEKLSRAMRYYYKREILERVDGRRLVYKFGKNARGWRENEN
# Summary of the method: as §1
sequence,measurement,setting,value
AGACCT,binding signal,[1],"1.01 fold enrichment (6-mer frequency, TF over GST control)"
same,binding signal,[2],"1.04 fold enrichment (6-mer frequency, TF over GST control)"
same,binding signal,[3],"1.02 fold enrichment (6-mer frequency, TF over GST control)"
same,binding signal,[4],"1 fold enrichment (6-mer frequency, TF over GST control)"
same,binding signal,[5],"1.05 fold enrichment (6-mer frequency, TF over GST control)"
same,binding signal,[6],"1.06 fold enrichment (6-mer frequency, TF over GST control)"
same,binding signal,[7],"1.01 fold enrichment (6-mer frequency, TF over GST control)"
TAACGA,binding signal,[1],"1.09 fold enrichment (6-mer frequency, TF over GST control)"
same,binding signal,[2],"1.04 fold enrichment (6-mer frequency, TF over GST control)"
same,binding signal,[3],"1.07 fold enrichment (6-mer frequency, TF over GST control)"
same,binding signal,[4],"1.08 fold enrichment (6-mer frequency, TF over GST control)"
same,binding signal,[5],"1.03 fold enrichment (6-mer frequency, TF over GST control)"
same,binding signal,[6],"1.06 fold enrichment (6-mer frequency, TF over GST control)"
same,binding signal,[8],"1.1 fold enrichment (6-mer frequency, TF over GST control)"
same,binding signal,[7],"1.03 fold enrichment (6-mer frequency, TF over GST control)"
ACACGA,binding signal,[1],"1.08 fold enrichment (6-mer frequency, TF over GST control)"
same,binding signal,[2],"1.1 fold enrichment (6-mer frequency, TF over GST control)"
same,binding signal,[3],"1.11 fold enrichment (6-mer frequency, TF over GST control)"
same,binding signal,[4],"1.02 fold enrichment (6-mer frequency, TF over GST control)"
same,binding signal,[5],"1.1 fold enrichment (6-mer frequency, TF over GST control)"
same,binding signal,[6],"1.07 fold enrichment (6-mer frequency, TF over GST control)"
same,binding signal,[8],"1.04 fold enrichment (6-mer frequency, TF over GST control)"
same,binding signal,[7],"1.1 fold enrichment (6-mer frequency, TF over GST control)"
TGATCG,binding signal,[1],"1 fold enrichment (6-mer frequency, TF over GST control)"
same,binding signal,[2],"1 fold enrichment (6-mer frequency, TF over GST control)"
same,binding signal,[3],"1.03 fold enrichment (6-mer frequency, TF over GST control)"
same,binding signal,[5],"1.03 fold enrichment (6-mer frequency, TF over GST control)"
same,binding signal,[9],"1.13 fold enrichment (6-mer frequency, TF over GST control)"
same,binding signal,[6],"1.03 fold enrichment (6-mer frequency, TF over GST control)"
same,binding signal,[8],"1.12 fold enrichment (6-mer frequency, TF over GST control)"
same,binding signal,[7],"1.17 fold enrichment (6-mer frequency, TF over GST control)"
GCAATA,binding signal,[1],"1.02 fold enrichment (6-mer frequency, TF over GST control)"
same,binding signal,[2],"1.1 fold enrichment (6-mer frequency, TF over GST control)"
same,binding signal,[3],"1.02 fold enrichment (6-mer frequency, TF over GST control)"
same,binding signal,[5],"1.05 fold enrichment (6-mer frequency, TF over GST control)"
same,binding signal,[9],"1.07 fold enrichment (6-mer frequency, TF over GST control)"
GGCCCT,binding signal,[1],"1.09 fold enrichment (6-mer frequency, TF over GST control)"
same,binding signal,[2],"1.08 fold enrichment (6-mer frequency, TF over GST control)"
same,binding signal,[3],"1.11 fold enrichment (6-mer frequency, TF over GST control)"
same,binding signal,[4],"1.1 fold enrichment (6-mer frequency, TF over GST control)"
same,binding signal,[5],"1 fold enrichment (6-mer frequency, TF over GST control)"
same,binding signal,[8],"1.15 fold enrichment (6-mer frequency, TF over GST control)"
GGCTTG,binding signal,[1],"1.12 fold enrichment (6-mer frequency, TF over GST control)"
same,binding signal,[2],"1.04 fold enrichment (6-mer frequency, TF over GST control)"
same,binding signal,[3],"1.04 fold enrichment (6-mer frequency, TF over GST control)"
same,binding signal,[4],"1.09 fold enrichment (6-mer frequency, TF over GST control)"
same,binding signal,[6],"1.02 fold enrichment (6-mer frequency, TF over GST control)"
same,binding signal,[8],"1.06 fold enrichment (6-mer frequency, TF over GST control)"
GAACCA,binding signal,[1],"1.02 fold enrichment (6-mer frequency, TF over GST control)"
same,binding signal,[2],"1.05 fold enrichment (6-mer frequency, TF over GST control)"
same,binding signal,[3],"1.05 fold enrichment (6-mer frequency, TF over GST control)"
same,binding signal,[5],"1.05 fold enrichment (6-mer frequency, TF over GST control)"
same,binding signal,[9],"1.08 fold enrichment (6-mer frequency, TF over GST control)"
CCCTGG,binding signal,[1],"1.1 fold enrichment (6-mer frequency, TF over GST control)"
same,binding signal,[2],"1.13 fold enrichment (6-mer frequency, TF over GST control)"
same,binding signal,[3],"1.21 fold enrichment (6-mer frequency, TF over GST control)"
same,binding signal,[5],"1.19 fold enrichment (6-mer frequency, TF over GST control)"
same,binding signal,[9],"1.11 fold enrichment (6-mer frequency, TF over GST control)"
same,binding signal,[6],"1.06 fold enrichment (6-mer frequency, TF over GST control)"
same,binding signal,[8],"1.09 fold enrichment (6-mer frequency, TF over GST control)"
same,binding signal,[7],"1.03 fold enrichment (6-mer frequency, TF over GST control)"
